Compound activity from PubChem.
Compounds with a hit are over-represented: about 4.7% of the library has one in this group of screens.
TRHR enhancer = allosterically enhances the human TRH receptor; 360,000 compounds, 0.66% hits; AID 493056; TRHR cells, fluo-8 calcium fluorescence, EC20 TRH enhancement; enhancement, % at 2 µM; in the data active = enhancement above about 30%
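Enhancer read-out: after compound pinning and an initial kinetic agonist-mode read, an EC20 of TRH (10 nM final) was injected and fluo-8 calcium signal (Ex 480/Em 530) followed at 1 s/cycle for 100 cycles in TRHR-expressing cells.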
D1 ag = human D1 receptor agonism; HEK293 T-REx D1 cells, calcium flux, agonist mode; 360,000 compounds, 1% hits; P21728; activation, % at 2 µM
Target sequence (P21728 whole entry, looked up): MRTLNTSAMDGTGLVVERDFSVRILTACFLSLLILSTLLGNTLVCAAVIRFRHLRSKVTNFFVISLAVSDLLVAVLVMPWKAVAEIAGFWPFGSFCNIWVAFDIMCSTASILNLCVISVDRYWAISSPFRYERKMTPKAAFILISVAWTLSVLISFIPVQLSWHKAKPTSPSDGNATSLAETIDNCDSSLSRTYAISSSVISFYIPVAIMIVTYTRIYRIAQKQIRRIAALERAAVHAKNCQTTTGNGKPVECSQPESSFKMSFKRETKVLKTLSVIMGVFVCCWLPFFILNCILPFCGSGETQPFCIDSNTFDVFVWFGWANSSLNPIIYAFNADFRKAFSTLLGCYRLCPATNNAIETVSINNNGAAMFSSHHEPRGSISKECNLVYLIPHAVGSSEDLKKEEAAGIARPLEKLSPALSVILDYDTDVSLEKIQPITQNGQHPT
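Inducible HEK293 T-REx D1 cells, force-coupled to calcium signalling, were plated at 4000 cells/well with tetracycline and held overnight at 30 C. After no-wash calcium dye loading, compound-evoked calcium rise over 180 s flagged agonists.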
TRHR agonist = TRH receptor (human) agonism; 360,000 compounds, 0.18% hits; TRHR cells, calcium flux fluo-8, FDSS agonist mode; activation, % at 2 µM
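In this calcium-flux screen, cells bearing human TRHR are dye-loaded with fluo-8, baselined for 10 cycles, then exposed to library compounds; positive kinetic calcium responses during the agonist phase mark hits, with TRH as control.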
D1 PAM = human D1 dopamine receptor positive modulation; P21728; HEK293 TREx D1 cells, calcium flux, dopamine EC20 potentiation; potentiation, % at 10 µM; 360,000 compounds, 0.036% hits; AID 504651; in the data active = potentiation above about 30%
D1 antagonist = antagonists of human D1 dopamine receptor | HEK293 TREx D1 cells, calcium flux, dopamine EC80; hits give low values | 360,000 compounds, 3.2% hits | activity change, negative = inhibition, % at 10 µM | P21728 | AID 504652; in the data active = activity change below about -30%
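After overnight tetracycline induction at 30 C, force-coupled D1 HEK293 cells took up a no-wash calcium dye at room temperature. Compounds were added and monitored 180 s, and the response to EC80 dopamine was then recorded.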
Large screens that a line does not name were inactive. Rule as the data show it, unless noted: active = activation above about 30%; inactive = the rest.

COc1cccc(C(=O)Nc2c3c(nn2-c2ccc(Cl)cc2)CS(=O)(=O)C3)c1	D1 antagonist -32.8
O=C(/C=C/c1ccc2c(c1)OCO2)Nc1cc(S(=O)(=O)N2CCOCC2)ccc1N1CCOCC1	D1 antagonist -47
COc1ccccc1C(=O)Nc1ccnn1C1CCN(C(C)CSC)CC1 (stereo unspecified)	D1 antagonist -40
CCn1cc(C(=O)NCCCO)c(=O)c2cc(F)c(N3CCN(C)CC3)cc21	none
COc1ccc(OC(C)C(=O)Nc2ccc([N+](=O)[O-])cc2)cc1 (stereo unspecified)	D1 antagonist -44.4
Cc1cc(C)c(C)c(OCCOCCNCc2ccccc2)c1	D1 ag 32.7
COc1ccccc1NC(=O)CC1C(=O)NCCN1C(=O)Nc1ccc(Cl)c(Cl)c1 (stereo unspecified)	D1 antagonist -30
COc1ccc(-c2noc(N3CCC(C(=O)Nc4ccc(OC)cc4OC)CC3)n2)cc1	D1 antagonist -31.4
CC(C)N1C(=O)CCC1C(=O)N1CCN(c2ccc(F)cc2)CC1 (stereo unspecified)	none
COC(=O)c1cc2c(C)c(C)c3ccccn3c-2c1C(=O)OC	none
CCOc1ccc2oc(=O)cc(CN3CCN(c4ccccc4OC)CC3)c2c1	TRHR enhancer 46.5
Cc1cc(C)c(Cn2c(=O)n(-c3ccccc3Cl)c(=O)c3c(C)c(C(=O)N(C)C)sc32)c(C)c1	none
CCOC(=O)c1ccc2c(c1)[nH]c(=S)n2CC	none
CCNc1c(NC(=O)c2ccccc2OCC)c(=O)oc2ccccc12	none
COc1ccc(CCNC(=O)C2CCN(S(=O)(=O)c3ccc(OC)c(OC)c3)CC2)cc1OC	none
Cc1ccc2nc(NCCCN3CCOCC3)c(C=NCCCN3CCOCC3)c(=O)n2c1	TRHR enhancer 32
Cc1ccc(Cl)cc1N1CCN(S(=O)(=O)c2cn(C)c(C)n2)CC1	none
Cc1c(C)n(Cc2ccccc2)c2ccc(C(=O)NCC(C)c3ccccc3)cc12 (stereo unspecified)	none
COc1ccc(CNC(=O)c2sc3nc4n(c(=O)c3c2C)CCCC4)cc1	D1 ag 71
N#CC1=C(N)OC2=C(CCC/C2=C/c2ccoc2)C1c1ccoc1 (stereo unspecified)	none
CCOc1ccccc1Nc1sc(C(=O)c2ccc(Cl)cc2)c(N)c1C(=O)NCCc1ccccc1	none
Cc1ccc(/C=C2\Oc3c(ccc(O)c3CN3CCN(CCO)CC3)C2=O)cc1	D1 ag 32
Cc1cc(C)nc(NS(=O)(=O)c2ccc(NC(=O)Cc3ccccc3)cc2)n1	TRHR enhancer 36
Cc1cc(=O)[nH]c(-n2[nH]c3c(c2=O)CCCC3)n1	D1 antagonist -37
NNC(=O)c1sccc1OCc1ccc(F)cc1	none
Cc1nnc(SCC(=O)NCC2COc3ccccc3O2)s1 (stereo unspecified)	D1 antagonist -31
N#CC1=C2SCC(O)(c3ccccc3)N2C(=O)CC1c1cccs1 (stereo unspecified)	D1 ag 63
COc1ccc(/C=C2\C(=O)NC(=S)N2C(=O)c2ccc(F)cc2)cc1	D1 ag 112
Cc1cc(C)c(-c2cc(C(=O)Nc3cc(C)ccc3C)[nH]n2)c(O)c1	TRHR enhancer 33
CC(C)(C)n1nc2c(c1NC(=O)Cc1cccs1)CSC2	D1 antagonist -81 (no result: D1 PAM)
Cc1cc(=O)[nH]c(N/N=C/C2=C(N3CCOCC3)C(=C\c3ccc(Cl)cc3)/CC2)n1	none
CC1=CC(C)(C)N(C(=O)CN2C(=O)CCC2=O)c2ccccc21	D1 antagonist -37.7
CCCCc1ccc(S(=O)(=O)NCCc2ccncc2)cc1	D1 antagonist -45
CCc1ccccc1-n1nnnc1SCC(=O)Nc1cc(C)on1	none
CC(=O)c1ccc(N2CCN(C(=O)CCCCn3c(=O)[nH]c4ccsc4c3=O)CC2)cc1	none
O=C(NC1CCCCC1)c1cccc(OCc2ccccc2)c1	D1 ag 37
Cc1ccc(-n2c(CCc3ccccc3)n[nH]c2=S)cc1C	TRHR enhancer 31
CCn1c(SC(C)C)nnc1-c1c[nH]c2ccccc12	D1 antagonist -31.0 (no result: D1 PAM)
O=C1CCCc2ccccc2N1Cc1cccc(F)c1	TRHR enhancer 33.9
COc1ccc(CCNC(=O)c2cnc3sc(N4CCC(C)CC4)nn3c2=O)cc1OC	none
CCCCn1c(C)cc2c(c1=O)C1O[C@](c3ccc(OC)cc3)(Cc3cc(OC)c(OC)cc31)O2	none
CCOC(=O)c1c(C)oc2nc(C)nc(NCCc3ccc(OC)c(OC)c3)c12	none
Cc1ccc(C2c3c(oc4ccccc4c3=O)C(=O)N2c2ccc(C)cn2)cc1 (stereo unspecified)	none
COc1ccc(CCNC(=O)Cn2c(=O)c3sccc3n(CC(=O)Nc3cccc(C(F)(F)F)c3)c2=O)cc1OC	none
Cn1c(-n2cccc2)c(-c2c(-c3ccccc3)[nH]c3c2c(=O)n(C)c(=O)n3C)c(=O)n(C)c1=O	none
O=S(=O)(Nc1cccc2c1CCCC2)c1cccc(C(F)(F)F)c1	none
Cc1ccc(C(=O)NCCSc2c(C)[nH]c3ccccc23)cc1[N+](=O)[O-]	D1 antagonist -69.7
CCOc1cc(C2NC(=O)c3c(sc4c3CCN(C)C4)N2)ccc1OC(=O)c1ccccc1Cl (stereo unspecified)	D1 ag 35
COc1ccc(C2C=C(c3ccccc3)Nc3nc(NC(=O)/C=C/c4ccccc4)nn32)cc1 (stereo unspecified)	none
CN(CC(=O)Nc1ccc(Cl)cc1)C(=O)c1cccc(S(=O)(=O)NCc2ccccc2)c1	none
O=C(NCCCN1CCN(c2ccc(F)cc2)CC1)Nc1ccccc1Cl	D1 ag 43, D1 antagonist -67
CC(C)C(=O)Nc1ccc(NC(=O)c2ccc([N+](=O)[O-])cc2Cl)cc1	D1 antagonist -59.4
Cc1cc(C)cc(NC(=O)N2CCN3CCCCC3C2)c1 (stereo unspecified)	none
NC(=O)c1ccccc1NC(=O)Nc1cccc(Cl)c1	D1 antagonist -42
COc1ccc(OC)c(S(=O)(=O)NC2CCN(Cc3ccccc3)CC2)c1	none
CCNC(=O)CC1C(=O)N(c2ccc(F)cc2)C(=O)N1CCOC (stereo unspecified)	none
CCOC(=O)/C(C#N)=C\c1cn(C)c2ccccc12	D1 antagonist -31.9
COc1ccc(OC)c(-c2csc(NC(=O)Cc3ccccc3OC)n2)c1	none (no result: D1 PAM)
CCCc1cc(=O)[nH]c(SCc2nc(-c3ccccc3)no2)n1	none
COc1ccc(NC(=O)CCSc2ccc(C)cc2)cc1	none
CC(C)CN(CCCNC(=O)c1cc(=O)[nH]c2ccc(S(=O)(=O)N3CCCCCC3)cc12)CC(C)C	none
CCCNC(=O)CSc1ccc(S(=O)(=O)N2CCCCC2)cn1	none
Cc1ccc(S(=O)(=O)n2nc(-c3ccccc3)nc2NCc2ccc(Cl)cc2)cc1	D1 antagonist -56.9
N/C(COc1ccccc1)=N\NS(=O)(=O)c1ccccc1	TRHR enhancer 31.0
O=C(NC1=NCCS1)c1cccc(S(=O)(=O)N2CCCCC2)c1	D1 antagonist -34.1
